PubChem BioAssay (NCI)
About 83,000 compounds went through this panel and 20% of them were active in at least one assay; those are over-represented in the sample as a whole.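 Note: values are percent growth. 100 is the growth of untreated cells, values between 100 and 0 indicate rising inhibition; between -100 and 0 indicates cell death.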 Values without a mark were called inactive. Active and inactive are the calls of the source. Rule for the calls: active = growth percent below 10; inactive = the rest.

The compounds below were run on MALME-3M melanoma (assay: NCI-60 one-dose screen, 48 h (100 = growth as untreated, 0 = no growth, -100 = all killed)). Conditions: 10 µM unless noted.

SMILES	growth
CNCc1cccc2c1OCCOCCOCCN(CCN1CCOCC1)S(=O)(=O)c1ccc(cc1)-c1cnc(N)c(n1)C(=O)N2	93.8%
Cc1cnc(-c2ccc(-c3ccc(NC(=O)Nc4c(F)cc(F)cc4F)cc3F)c3c2C(=O)NC3)[nH]1	-3.16% (active)
Cc1cc(C)c(NC(=O)c2sc3nc4c(cc3c2N)CCCCCC4)c(C)c1	57.4%
O=C1NN(c2ccccc2)C(c2ccc3c(c2)OCO3)N2CCC[C@@H]12 (some centres not stated)	94.9%
C=C1C(=O)O[C@H]2[C@H]1CC/C(COC(=O)CCCCCCCCC(=O)OC/C1=C/CC[C@@]3(C)O[C@H]3[C@H]3OC(=O)C(=C)[C@@H]3CC1)=C\CC[C@@]1(C)O[C@@H]21	-18.4% (active)
COc1ccc(C2N(c3cc(OC)c(OC)c(OC)c3)C(=O)C2(F)F)cc1F (configuration not stated)	64.1%
C=C1C(=O)O[C@H]2[C@H]1CC/C(COC(=O)CCCCCCC(=O)OC/C1=C/CC[C@@]3(C)O[C@H]3[C@H]3OC(=O)C(=C)[C@@H]3CC1)=C\CC[C@@]1(C)O[C@@H]21	-2.86% (active)
O=c1nc(-c2ccccc2)c2cc(-c3ccc(N4CCCC4)nc3)ccc2[nH]1	89.6%
O=C(Nc1nc(-c2ccccc2)cs1)c1cc(-c2ccc(Br)cc2)nc2ccccc12	112%
COc1ccc2nc3c(n2c1)C(=O)C(=O)c1ccccc1-3	-90.1% (active)
C=C1C(=O)O[C@H]2[C@H]1CCC(/C=N/c1ncc(Br)cc1N)=C\CC[C@@]1(C)O[C@@H]21	-9.18% (active)
COC(=O)c1ccc(NC(=O)CSc2nc(-c3ccc(F)cc3)nc3ccccc23)cc1	60.9%
COc1ccc(C2C(c3ccccc3)C(=O)N2c2cc(OC)c(OC)c(OC)c2)cc1I (configuration not stated)	80.1%
O=[N+]([O-])c1cccc(CN(Cc2cccc([N+](=O)[O-])c2O)c2ccccc2)c1O	87.2%
Nc1c(C(=O)Nc2ccccn2)sc2nc3c(cc12)CCCCCC3	20.7%
C[C@]12CC[C@@H]3c4ccc(O)cc4CC[C@H]3[C@@H]1C[C@H](O)C2	80.5%
COCCOCCOCc1n(Cc2ccc3ccccc3c2)c2ccccc2[n+]1Cc1ccc2ccccc2c1	-18.1% (active)
COc1ccc(C(=O)c2cc(F)c(F)c(OC)c2F)cc1OC(=O)CCl	57%
Nc1cccc(C(=O)Nc2ccc3c(O)c(N=Nc4ccc(N=Nc5ccc(S(=O)(=O)O)cc5)cc4)c(S(=O)(=O)O)cc3c2)c1	97.1%

SMILES	growth
O=C(Nc1ccccc1)NS(=O)(=O)c1c[nH]c(=S)[nH]c1=O	100%
CC(C)CSc1nc(Nc2ccccc2)c(C#N)c(-c2ccc(F)cc2)n1	-5.57% (active)
CC(C)(C#N)c1cc(F)cc(C(=O)Nc2cc(Nc3ncccc3-c3ncnc4nc[nH]c34)ccc2F)c1	-28.4% (active)
COc1c(O)cc2oc3cc(O[C@@H]4OC(C)[C@@H](O)[C@H](O)C4O)c(CC=C(C)C)c(O)c3c(=O)c2c1CC=C(C)C (some centres not stated)	103%
O=C(CCCC(=O)Nc1ccc(-n2nnc3cc(Cl)c(Cl)cc32)cc1)Nc1ccc(-n2nnc3cc(Cl)c(Cl)cc32)cc1	48.2%
Cn1cc(-c2ccc3c(c2)ncn3-c2ccc(CC(=O)Nc3cc(C(C)(C)C)on3)cc2)cn1	25.5%
CCC1S/C(=N\N=C(/C)c2ccc[nH]2)N(c2ccccc2)C1=O (configuration not stated)	85.5%
CC(=O)ON1CCCC(P(=O)(OCOC(=O)C(C)(C)C)OCOC(=O)C(C)(C)C)C1=O (configuration not stated)	-8.77% (active)
Cc1cccc(C)c1Nc1nnc(-c2ccc(F)cc2)o1	96.5%
COc1ccc(C2=NN(c3ccc(S(N)(=O)=O)cc3)C(c3ccc(Cl)cc3)C2)c(O)c1 (configuration not stated)	93.5%
CC(=O)Nc1nc2c(c(N)c1C#N)C(c1cccc(Cl)c1)C1=C(CCCC1=O)N2c1sc2c(c1C#N)CCCC2 (configuration not stated)	83.3%
C#Cc1ccccc1NC(=O)c1sc2nc3c(cc2c1N)CCCCCC3	8.8% (active)
C=C(C)[C@@H]1CC[C@]2(C(=O)N3CCN(C)CC3)CC[C@]3(C)[C@H](CC[C@@H]4[C@@]5(C)C/C(=C/c6ccco6)C(=O)C(C)(C)[C@@H]5CC[C@]43C)[C@@H]12	66.8%
CCCCC(=O)Nc1c(C(=O)Nc2ccccc2)sc2nc3c(cc12)C(OC(=O)CCCC)CCC3 (configuration not stated)	105%
C#CC[C@@H]1C[C@]2(C)[C@H]3CC[C@@H]4[C@H]5[C@H](C(=C)C)CC[C@]5(C(=O)O)CC[C@@]4(C)[C@]3(C)CC[C@H]2C(C)(C)[C@H]1O	53%
Cc1ccc(-c2nc(C#N)c(S(=O)(=O)N(C)CCO)o2)cc1	60.1%
FC(F)(F)c1ccc2c(Nc3cccc(C4CC(c5ccccc5)=NN4c4ccc(Cl)cc4)c3)ccnc2c1 (configuration not stated)	83%
COc1ccc2nc(-c3ccc(OC)c(OC)c3)cc(-c3nnc(SCC(=O)Nc4ccc(/C(C)=N\O)cc4)n3-c3ccccc3)c2c1	110%
